This is part of a sample that, as a whole, favours compounds with a hit. Of some 83,000 tested, about 20% had one in any assay.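 Compound tested at a single concentration for 48 hours in 96-well plates; a percent growth value below 10 was scored as active.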 Active and inactive are the calls of the source.

Among the data in PubChem BioAssay (NCI) are growth values, retold here.

In the assay the test system is HL-60(TB) leukemia. In words: NCI-60 one-dose screen, 48 h (100 = growth as untreated, 0 = no growth, -100 = all killed). Conditions: 10 µM unless noted.
With `COc1ccc(-c2nn(-c3ccc(NC(=O)Nc4cc(C(F)(F)F)cc(C(F)(F)F)c4)cc3)cc2-c2ccncc2)cc1Cl`, the growth is 4.01% (active).

For `CCOC(=O)CSc1nc(-c2cc(OC)ccc2OC)cc(-c2ccc(OC)cc2)c1C#N`, the growth was 98.5% (inactive).

For the compound `C=C1C(=O)O[C@H]2[C@H]1CC/C(COC(=O)C(=O)c1cn(C)c3ccc(OC)cc13)=C\CC[C@@]1(C)O[C@@H]21`, the growth is -38.7% (active).

Turning to `CC(C)(C)c1cc(C(=O)Nc2cc3ccccc3cc2C(=O)NCCN)cc(C(C)(C)C)c1`, the growth was -68.9% (active).

With `CC1OC(n2c3ccccc3c3c4c(c5c6ccccc6[nH]c5c32)C(=O)N(CCN2CCOCC2)C4=O)CC(O)C1O` (stereo not given), the growth was 24.3% (inactive).
